Source: PubChem BioAssay (Tox21)
Results filed as inconclusive are left out. A call without a number means that no potency is given here. Active and inactive are the calls of the source. Calls follow the shape of the dose curve; as a rule, active = well fitted cell-killing curve with a large enough effect in the repeat runs; inconclusive = weak or mixed curves, or effect the other way; inactive = flat fitted curve, though single readings scatter.

assay: qHTS assay to identify small molecule that activate the aryl hydrocarbon receptor (AhR) signaling pathway - cell viability counter screen (AID 743086); details: HepG2-AhR-luc viability, CellTiter-Fluor, 24 h; series mostly up to 70.3 µM;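 also: HepG2 liver cells carrying the AhR DRE luciferase reporter; nearly all actives have a fitted effect of over 45% in size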
Source text: U.S. Tox21 Program National Center for Advancing Translational Sciences [NCATS] NIH Chemical Genomics Center [NCGC] U.S. Environmental Protection Agency [EPA] National Institutes of Environmental Health Sciences [NIEHS] National Toxicology Program [NTP] U.S. Food and Drug Administration [FDA] Tox21 Assay overview: The Aryl hydrocarbon Receptor (AhR), a member of the family of basic helix-loop-helix transcription factors, is crucial to adaptive responses to environmental changes. AhR mediates cellular responses to environmental pollutants such as aromatic hydrocarbons through induction of phase I and II enzymes but also interacts with other nuclear receptor signaling pathways A cell based HepG2-AhR-luc assay (HG2L7.5c1 cell line, developed by Dr. Michael S. Denison, University of California at Davis) was used to assess the activation of AhR. HepG2 (human hepatocellular carcinoma) cells were stably transfected with an Ah receptor-responsive firefly luciferase reporter gene plasmid containing 20 dioxin responsive elements and luciferase reporter gene. Increased luciferase activity can be used to identify the compounds that induce AhR activation. The cytotoxicity of the compounds screened against the HepG2-AhR-luc cell line was tested in parallel by measuring the cell viability using CellTiter-Fluor assay in the same wells.
Tox21 Assay Protocol Summary: 4000 cells in 5 uL/well were dispensed into white wall/solid bottom 1536-well plates using a Multidrop Combi (Thermo Fisher Scientific Inc., Waltham, MA) dispenser. After the assay plates were incubated at 37C for 5 h, 23 nL of compound or DMSO vehicle was transferred to the assay plates by a pintool station (Kalypsys, San Diego, CA). The plates were incubated at 37C for 24 hr. For cell viability measurement, 1 ul/well of CellTiter-Fluor reagent (Promega, Madison, WI) was added into the assay plates using a Flying Reagent Dispenser (FRD) (Aurora Discovery, CA),and then the assay plates were incubated at 37C for 30 min. The fluorescence intensity in the plates was measured using a ViewLux plate reader (PerkinElmer, Shelton, CT), followed by the addition of 4 uL of ONE-Glo Luciferase Assay reagent (Promega) using an FRD (Aurora Discovery). After the assay plates were incubated at room temperature for 30 min, luminescence intensity was measured using a ViewLux plate reader (Perkin Elmer).

| SMILES | Potency |
| --- | --- |
| C=C(C)[C@@H]1CCC2=CC(=O)C[C@@H](C)[C@]2(C)C1 | inactive |
| COc1ccc(NC(C)=O)cc1 | inactive |
| C=CCOCC(O)CS(=O)(=O)O (stereo not given) | inactive |
| C=C(C)C(=O)NCCCN(C)C | inactive |
| CCCCCCCCC=O | inactive |
| Cc1ccc(Nc2ccc(O)c3c2C(=O)c2ccccc2C3=O)cc1 | inactive |
| OCCCCCCO | inactive |
| Oc1cc(O)c2c(c1)O[C@H](c1ccc(O)c(O)c1)[C@H](O)C2 | inactive |
| OCC(O)[C@@H](O)[C@H](O)[C@H](O)CO[C@H]1O[C@H](CO)[C@@H](O)[C@H](O)[C@H]1O (stereo not given in full) | inactive |
| NC(=O)c1ncn([C@@H]2O[C@H](CO)[C@@H](O)[C@H]2O)c1O | inactive |
| CCCCN(CCO)CCO | inactive |
| CC(C)c1cccc(O)c1 | inactive |
| CCc1cc(S(=O)(=O)O)c2cc(C(C)C)cccc1-2 | inactive |
| CCN(CC)C(=O)c1ccc(O)c(OC)c1 | inactive |
| CCN1CCCC1CNC(=O)c1cc(S(N)(=O)=O)ccc1OC (stereo not given) | inactive |
| CC(C)(C)N(CCO)CCO | inactive |
| CCCCNc1ccccc1 | inactive |
| C#CC(C)(O)CC(C)C (stereo not given) | inactive |
| c1ccc(SCCSc2ccccc2)cc1 | inactive |
| COC(=O)CCCCCCCCC(=O)OC | inactive |

| SMILES | Potency |
| --- | --- |
| COc1cc(CCC(C)=O)ccc1O | inactive |
| CC(CCO)CCCC(C)(C)O (stereo not given) | inactive |
| COC(C(=O)O)c1ccccc1 (stereo not given) | inactive |
| CC(C)(O)C(=O)c1ccc(OCCO)cc1 | inactive |
| Cc1ccc(N)cc1[N+](=O)[O-] | inactive |
| CCCCC=O | inactive |
| O=C(O)c1ccccc1-c1ccc(C(F)(F)F)cc1 | inactive |
| CC(C)[N+](C)(C)CC(O)COc1cccc2ccccc12 (stereo not given) | inactive |
| CC(C)N1C(=O)c2ccccc2C1=O | inactive |
| CC(C)c1cccc(C(C)C)c1N | inactive |
| CN(C)N=Nc1ccccc1 | inactive |
| C=CCSCC1Nc2cc(Cl)c(S(N)(=O)=O)cc2S(=O)(=O)N1 (stereo not given) | inactive |
| CSc1ccc(C=O)cc1 | inactive |
| O=Cc1ccccc1[N+](=O)[O-] | inactive |
| NC(CS)C(=O)O (stereo not given) | inactive |
| CCCCCCCCCCCCCCCCCCOCC(O)CO (stereo not given) | inactive |
| COCc1ccc(COC)cc1 | inactive |
| Nc1nc2c(ncn2CCC(CO)CO)c(=O)[nH]1 | inactive |
| COc1ccc(N=[N+]([O-])c2ccc(OC)cc2)cc1 | inactive |
| N#CC1(O)CCCCC1 | inactive |
